Screening results from PubChem.
PrPC surface inh – inhibitors of human cell surface prion protein PrPC, primary screen, cell-based, TR-FRET | TR-FRET read-out | inhibition, % at 13.8 µM | 370,000 compounds, 0.43% hits; in the data active = inhibition above about 24%; note: 0% = median of the test wells and 100% = reference compound wells
PrP 5UTR inh – inhibition of PrP 5' UTR reporter expression; cell-based PrP 5' UTR mRNA reporter, plate reader; inhibition, % (test concentration not listed); 340,000 compounds, 0.35% hits; AID 488862, 2010; in the data active = inhibition above about 52%; note: 0 = median of the neutral control wells
MazF activator – activators of E. coli MazEF toxin-antitoxin RNase, primary screen, biochemical, fluorescence, uHTS; Endoribonuclease toxin MazF (Escherichia coli (strain K12)), P0AE70; AID 504720, 2011; 350,000 compounds, 0.32% hits; FAM/BHQ RNA-DNA oligo cleavage fluorescence, 5 h; activation, % at 20 µM; in the data active = activation above about 50%
VHR inh abs – VHR1 phosphatase inhibitors, primary screen, biochemical, absorbance, uHTS. AID 1654, 2009. recombinant VHR phosphatase, pNPP absorbance. Dual specificity protein phosphatase 3 (Homo sapiens), P51452. inhibition, % at 13.3 µM. 290,000 compounds, 0.52% hits; in the data active = inhibition above about 50%
PfHsp40 yeast – rescue of yeast from PfHsp40 toxicity, primary screen, S. cerevisiae, ATP luminescence | S. cerevisiae expressing PfHsp40, growth rescue | growth rescue, % at 12.5 µM | 340,000 compounds, 0.68% hits; in the data active = growth rescue above about 28%, passing the limit was not always enough;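 note: yeast W303a lacking pdr1 and pdr3 grown in galactose medium; growth measured after three days at 30 °C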
BJeLR viability – MLPCN primary cell-based screen for lethality selective to Ras in HRASV12 cells | BJeLR (HRASV12) viability, CellTiter-Glo ATP luminescence, 48 h | 300,000 compounds, 0.17% hits | inhibition, % (concentration not given with the values); in the data active = inhibition above about 50%
PrPC confirm – confirmation of inhibitors of cell surface human prion protein, confirmation, cell-based, TR-FRET. AID 743200, 2013. shares compounds with PrPC surface inh. cell surface PrPC level. inhibition, % at 13.8 µM. 1,500 compounds, 65% hits; in the data active = inhibition above about 25%
LD9 tox – cytotoxicity in LD9 cells, cytotoxicity control for cell surface PrPc inhibitor project, cell-based, luminescence, high throughput | inhibition, % at 13.8 µM | 1,500 compounds, 29% hits | luminescence viability | shares compounds with PrPC surface inh; in the data active = inhibition above about 9.5%
* hit, by the source's call; . = no result shown. Only some compounds are listed: those with a hit (about 2.1% of all), similar ones and a draw of the others.

SMILES | PrPC surface inh | PrP 5UTR inh | MazF activator | VHR inh abs | PfHsp40 yeast | BJeLR viability | PrPC confirm | LD9 tox
Cc1ccc(-c2csc(NC(=O)c3cccc(C)c3)c2C(=O)O)cc1 | 36.3* | -25.4 | 1.0 | . | 59.6* | -2.5 | 50.4* | -5.9
Cc1cc(C)cc(N=Cc2ccc([N+](=O)[O-])s2)c1 | -12.1 | -31.7 | 4.9 | 41.9 | -0.3 | -6.7 | . | .
O=S1(=O)CC(N2CCN(CCO)CC2)CN1CCc1ccccc1 (configuration not stated) | -6.5 | . | . | . | . | . | . | .
Cc1cccc(Nc2ncnc3ccc(Br)cc23)c1 | 25.8* | 6.6 | -18.3 | 24.3 | 0.1 | 1.4 | 30.8* | -0.7
O=c1c2ccccc2nc2n1C(CSc1ccccc1)CS2 (configuration not stated) | -1.4 | -33.2 | -8.4 | 31.9 | 1.7 | -20.2 | . | .
COc1ccc(CN(CCN2CCOCC2)C(=O)c2ccc(F)cc2F)cc1OC | -1.3 | . | . | . | . | . | . | .
Cc1cnc(NC(=O)c2cc3c(C)nn(Cc4ccccc4Cl)c3s2)s1 | 3.3 | -24.9 | -3.0 | 11.0 | -1.7 | -2.3 | . | .
O=Cc1s/c(=N\S(=O)(=O)c2ccccc2)n(CCCCl)c1Cl | 75.8* | -43.0 | -29.5 | 17.8 | 0.4 | 35.4 | 95.5* | 89.7*
C[n+]1cc2c3c(ccc2c2ccc4cc5c(cc4c21)OCO5)OCO3 | 86.9* | . | . | . | . | . | 100.5* | 98.8*
CCCCCCCOC(=O)C1=C(C)Nc2ncnn2C1c1cccs1 (configuration not stated) | -4.2 | -23.4 | 16.1 | 2.0 | 1.7 | 6.2 | . | .
Cc1ccc(NC(=O)c2ccc(Nc3c([N+](=O)[O-])cc([N+](=O)[O-])cc3[N+](=O)[O-])cc2)cc1 | 24.8* | -35.1 | 8.7 | -3.9 | 1.2 | -2.6 | 6.9 | 36.7*
Cn1c(C(=O)NCCN2CCOCC2)cc2c(=O)n3ccccc3nc21 | -19.9 | -13.2 | 8.2 | -19.8 | 0.1 | 15.6 | . | .
COc1ccccc1N1CCN(c2nc3ccccc3nc2C(C#N)C(=O)OC(C)C)CC1 (configuration not stated) | 25.3* | -12.5 | -6.1 | 6.0 | -0.9 | 3.5 | 1.6 | 5.6
N#CC(C(=O)C12CC3CC(CC(C3)C1)C2)c1nc2ccccc2[nH]1 (configuration not stated) | 34.6* | -26.6 | 5.4 | 0.1 | 1.9 | 7.4 | 23.9 | 0.4
C#CCOCCOCCOCCNc1nc(N2CCN(C(=O)[C@H](Cc3cc4ccccc4[nH]3)n3cc([C@@H](N)C(C)CC)nn3)CC2)nc(N2CCN(C(=O)[C@H](CCCCN)n3cc([C@@H](N)CO)nn3)CC2)n1 (some centres not stated) | . | . | . | 39.2 | . | -3.7 | . | .
O=C(NC1CCCCCC1)c1cc(S(=O)(=O)N2CCOCC2)ccc1N1CCCCC1 | 28.0* | -5.4 | -1.2 | 22.2 | 0.2 | -2.7 | 17.9 | -2.8
Cc1csc(NC(=O)c2cc3c(s2)CCCCC3)n1 | 25.3* | 48.8 | 6.3 | -8.0 | 2.3 | 14.0 | 16.0 | 0.9
O=C(Nc1ccc(OC(F)F)c(Cl)c1)Nc1ccc2c(c1)OCO2 | 28.9* | -51.3 | 7.7 | -5.1 | -1.1 | -11.7 | 21.7 | 2.9
O=C(Nc1ccc(N2CCOCC2)cc1)c1cc2c(s1)CCCCC2 | 25.0* | -22.3 | 5.5 | -10.5 | 4.6 | 2.1 | 12.4 | 11.9*
CCOC(=O)C1Oc2ccccc2C(C(=O)OC)=C1C(=O)OC (configuration not stated) | . | 34.0 | 1.4 | . | 2.3 | . | . | .
CCc1cccc(C)c1NC(=O)CN1C(=O)NC(C)(CCC(C)C)C1=O (configuration not stated) | -1.7 | -11.0 | 3.1 | . | -0.8 | . | . | .
COC(=O)Cc1c(C)c2ccc(O)c(CNCc3ccc(OC)c(OC)c3)c2oc1=O | 25.0* | -13.5 | 4.4 | . | -1.9 | 1.0 | 4.8 | -3.1
CC1CCN(C(=O)CSc2nnc(CSc3ncccn3)n2C)CC1 | 24.6* | -22.0 | 4.1 | 29.5 | -1.1 | 2.7 | 6.9 | -2.3
CC(=O)c1ccc(NC(=O)c2ccn(C(=O)OCC(C)C)n2)cc1 | 5.4 | -80.6 | -12.7 | -4.8 | -0.6 | 4.3 | . | .
Cc1csc(NC(=O)c2cc3c(s2)CCCC3)n1 | 26.2* | -9.0 | 12.1 | -5.9 | 13.1 | 5.9 | 20.5 | 6.7
SMILES | PrPC surface inh | PrP 5UTR inh | MazF activator | VHR inh abs | PfHsp40 yeast | BJeLR viability | PrPC confirm | LD9 tox
Cc1ccc(Cl)cc1NC(=O)C1CC(=O)Nc2ncnn21 (configuration not stated) | 6.1 | -16.4 | 1.5 | 16.6 | 0.3 | -4.2 | . | .
CCOC(=O)c1c(-c2ccccc2)csc1NC(=O)CSc1nncs1 | 42.0* | -4.4 | -9.3 | 34.1 | -0.1 | -12.1 | 39.3* | -1.2
Cc1ccn2c(=O)nc(SCc3cccc(C(F)(F)F)c3)nc2c1 | 17.6 | -46.6 | 7.2 | 35.6 | 5.3 | 10.6 | . | .
O=C(CCc1nnc2ccc(N3CCCC3)nn12)Nc1ccc(F)cc1F | -8.5 | -5.8 | 7.4 | 23.9 | -0.9 | -0.4 | . | .
CCOC(=O)Cc1csc(NC(=O)CN2CCOCC2)n1 | -3.1 | -10.1 | -8.5 | 38.8 | -1.9 | 1.1 | . | .
COc1ccc(NC(=O)c2cc(-c3ccc(F)cc3C)n[nH]2)cc1OC | 25.0* | . | . | . | . | . | 12.8 | 7.5
O=C(CN1CCCCC1)Nc1c2c(nc3ccccc13)N(c1ccccc1)CC2 | 44.0* | -15.3 | 6.2 | 25.9 | -2.6 | 1.0 | 102.2* | 11.6*
CN(C(=O)COc1cc(=O)n(C)c2ccccc12)c1ccc(Cl)cc1 | -3.6 | -16.2 | 10.1 | 46.1 | -0.9 | -0.3 | . | .
O=[N+]([O-])c1ccc(Nc2c3ccccc3nc3ccccc23)cc1 | 7.7 | 5.7 | 17.3 | -25.2 | . | 0.5 | . | .
CCSc1nnc(NC(=O)C2(C)Cc3ccccc3C(=O)O2)s1 (configuration not stated) | 3.1 | -1.1 | -6.8 | 6.4 | -0.6 | 0.6 | . | .
COc1ccc(NC(=O)c2cc(-c3cc(Cl)ccc3C)n[nH]2)cc1OC | 25.0* | . | . | . | . | . | 28.2* | 15.2*
Cc1ccc(S(=O)(=O)Nc2ccc3ccccc3c2)cc1 | 13.3 | 2.5 | 1.8 | . | -0.6 | . | . | .
CC1CCC(NC(=O)c2cc3c(s2)CCCC3)CC1 (configuration not stated) | 49.9* | -56.8 | -5.0 | . | -0.1 | 0.9 | 63.5* | 1.6
C=CC#CC[N+]1(CC#Cc2ccccc2)CCOCC1 | 38.2* | -2.0 | -15.7 | 8.2 | -0.7 | -3.8 | 43.9* | -5.9
